The text below walks through data of PubChem BioAssay.

For part of these data: Entries with a potency or affinity are not part of this list. Active and inactive are the calls of the source.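 Rule for the calls, unless noted: active = fitted half-maximal concentration within the tested dose range, moderate curve steepness, a statistically real signal drop, and little compound fluorescence or tag-binding interference; inactive = the rest.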

In test [1] the target is Cell division control protein 42 homolog (Homo sapiens) (UniProt P60953). In words: activated mutant Cdc42 GTP-binding inhibitors, dose response, biochemical, multiplex bead flow cytometry, Bodipy-FL-GTP (AID 1333). For orientation: A flow cytometer gives signals particle by particle.
Chain of Cell division control protein 42 homolog (Homo sapiens) (P60953 whole entry, looked up): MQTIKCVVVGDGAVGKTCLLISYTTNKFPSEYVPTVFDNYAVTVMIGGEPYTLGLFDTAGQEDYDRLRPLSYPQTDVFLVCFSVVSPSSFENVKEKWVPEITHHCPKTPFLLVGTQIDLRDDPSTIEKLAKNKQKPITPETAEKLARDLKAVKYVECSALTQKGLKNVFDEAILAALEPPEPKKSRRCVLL
Test [2] shares this target. In words: wildtype Cdc42 GTP-binding inhibitors, dose response, biochemical, multiplex bead flow cytometry, Bodipy-FL-GTP (AID 1334;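 active = fitted half-maximal concentration within the tested range, moderate curve steepness, significant signal drop, and little compound fluorescence or bead-linkage interference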). As to conditions: bead-based flow cytometry, Bodipy-FL-GTP binding to GST-Cdc42; at 100 µM (top of the series) unless noted.
The target of test [3] is GTPase HRas (Homo sapiens) (UniProt P01112). The test is described as follows: inhibitors of GTP binding to wildtype Ras, dose response, biochemical, multiplex bead flow cytometry (AID 1335;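 active = fitted half-maximal concentration within 10 nM to 100 µM, steepness 0.5 to 2, significant signal drop, low assay interference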). The note with it: bead-based flow cytometry, Bodipy-GTP binding to GST-Ras; at 100 µM (top of the series) unless noted.
Chain of GTPase HRas (Homo sapiens) (P01112 whole entry, looked up): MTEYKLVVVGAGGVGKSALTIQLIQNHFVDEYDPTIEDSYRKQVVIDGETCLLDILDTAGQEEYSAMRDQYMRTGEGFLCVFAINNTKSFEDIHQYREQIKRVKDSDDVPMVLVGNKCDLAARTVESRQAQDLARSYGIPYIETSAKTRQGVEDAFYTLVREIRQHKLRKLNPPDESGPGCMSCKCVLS
Test [4] has as its system Ras-related protein Rab-7a (dog), GTP binding. In words: Rab7 GTP binding inhibitors, potency, dose response, biochemical, wildtype, multiplex bead flow cytometry (AID 1336; call rule not given here).
Test [5] addresses Ras-related C3 botulinum toxin substrate 1 (Homo sapiens) (UniProt P63000). In words: wildtype Rac1 GTP binding inhibitors, dose response, biochemical, multiplex bead flow cytometry (AID 1340;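 active = dose curve with midpoint inside tested range, moderate steepness, plateau gap beyond fit error, low compound glow and bead-link interference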). As to conditions: GST-Rac1 beads, Bodipy-FL-GTP binding; at 100 µM (top of the series) unless noted.
Test [6] has as its target GTPase HRas (Homo sapiens) (UniProt P01112). In words: activated Ras mutant GTP binding inhibitors, dose response, biochemical, multiplex bead flow cytometry (AID 1341;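 active = dose-response curve with midpoint inside the tested range, moderate steepness, significant amplitude and little compound fluorescence or bead-attachment interference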;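 note: GST-tagged constitutively activated Ras mutant immobilized on beads and multiplexed with other GTPases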).

`CCN(c1ccc(N=Cc2c(O)n(Cc3ccc(OC)cc3)c(=O)c3ccccc23)cc1)C(C)C`: the call in test [1], in test [4] and in test [6] was inactive. Also, the fluorescence, percent of control (lower = inhibition) in test [2] amounted to 154%. In addition, the GTP binding, percent of control in test [3] turned out to be 196%. Also, in test [5], the GTP binding signal, raw median fluorescence (lower = inhibition) (MCF (arbitrary fluorescence units)) was determined as 452.

Take `CCOc1ccc(NCc2ccccc2OCc2cccc(F)c2)cc1`: the compound was classed as inactive in test [1], in test [4] and in test [6]. The fluorescence, percent of control (lower = inhibition) in test [2] came to 69.4%. In addition, the GTP binding, percent of control in test [3] is 68.1%. In test [5], this compound yielded a GTP binding signal, raw median fluorescence (lower = inhibition) (MCF (arbitrary fluorescence units)) of 0.

For the compound `CSc1ccc(/C=N/NC(=O)c2cc(O)cc(O)c2)cc1`, the compound was classed as inactive in test [1], in test [4] and in test [6]. In addition, the fluorescence, percent of control (lower = inhibition) in test [2] stood at 33.1%. For the same compound, the GTP binding, percent of control in test [3] was found to be 58.6%. Besides, in test [5], the GTP binding signal, raw median fluorescence (lower = inhibition) (MCF (arbitrary fluorescence units)) is 160.

As for `CCCCCCCCSc1nnc2[nH]c(=O)cc(N)n12`, the call in test [1], in test [4] and in test [6] was inactive. In addition, the fluorescence, percent of control (lower = inhibition) in test [2] stood at 33.4%. In test [3], the GTP binding, percent of control worked out at 79.8%. In test [5], this compound had a GTP binding signal, raw median fluorescence (lower = inhibition) (MCF (arbitrary fluorescence units)) of 241.

Regarding `CN(C)/C=C(\C#N)C(N)=C(C#N)C#N`, the result in test [1], in test [4] and in test [6] was inactive. For the same compound, the fluorescence, percent of control (lower = inhibition) in test [2] was found to be 38.1%. For the same compound, the GTP binding, percent of control in test [3] turned out to be 82.8%. The GTP binding signal, raw median fluorescence (lower = inhibition) (MCF (arbitrary fluorescence units)) in test [5] was found to be 259.

As for `Cc1ccc(-c2ccc(/C=C3\SC(N4CCOCC4)=NC3=O)o2)cc1`, the call in test [1], in test [4] and in test [6] was inactive. Moreover, the fluorescence, percent of control (lower = inhibition) in test [2] is 31.4%. Besides, the GTP binding, percent of control in test [3] was 71.6%. Further, in test [5], the GTP binding signal, raw median fluorescence (lower = inhibition) (MCF (arbitrary fluorescence units)) came to 195.

As to `O=C(O)c1nnn(Cc2ccc(Br)cc2)c1C(=O)O`, the call in test [1], in test [4] and in test [6] was inactive. For the same compound, in test [2], the fluorescence, percent of control (lower = inhibition) was found to be 58.8%. Besides, in test [3], the GTP binding, percent of control amounted to 80.4%. In test [5], this compound gave a GTP binding signal, raw median fluorescence (lower = inhibition) (MCF (arbitrary fluorescence units)) of 30.6.

Consider `O=C(CCc1nnc(-c2ccc3c(c2)OCO3)o1)N1CCC(c2ccc(F)cc2)C1` (stereo not given), for which the compound was called inactive in test [1], in test [4] and in test [6]. Further, in test [2], the fluorescence, percent of control (lower = inhibition) was 36.1%. In test [3], the GTP binding, percent of control was 88.1%. In test [5], this compound displayed a GTP binding signal, raw median fluorescence (lower = inhibition) (MCF (arbitrary fluorescence units)) of 303.

On to `COc1ccc(OCCSc2nc3nc(C)cc(C)n3n2)cc1`, for which the outcome in test [1], in test [4] and in test [6] was inactive. The fluorescence, percent of control (lower = inhibition) in test [2] worked out at 45.5%. In test [3], this compound returned a GTP binding, percent of control of 87.4%. The GTP binding signal, raw median fluorescence (lower = inhibition) (MCF (arbitrary fluorescence units)) in test [5] is 178.

Regarding `Cc1ccc(/C(N)=N/OC(=O)CCC2CCCCC2)cc1`, the compound was called inactive in test [1], in test [4] and in test [6]. Moreover, the fluorescence, percent of control (lower = inhibition) in test [2] was found to be 80.5%. For the same compound, in test [3], the GTP binding, percent of control was determined as 154%. The GTP binding signal, raw median fluorescence (lower = inhibition) (MCF (arbitrary fluorescence units)) in test [5] is 180.

Regarding `COc1ccc(NC(=O)CSc2ccc3nnc(-c4cccnc4)n3n2)c(OC)c1`, the call in test [1], in test [4] and in test [6] was inactive. Besides, the fluorescence, percent of control (lower = inhibition) in test [2] came out at 37.4%. In test [3], this compound gave a GTP binding, percent of control of 72.3%. In test [5], the GTP binding signal, raw median fluorescence (lower = inhibition) (MCF (arbitrary fluorescence units)) is 165.

On to `O=C(O)COc1ccccc1/C=N/NC(=O)c1cc(-c2ccc(F)cc2)nc2ccccc12`, for which the compound was classed as inactive in test [1], in test [4] and in test [6]. In test [2], the fluorescence, percent of control (lower = inhibition) came out at 30.7%. This compound also showed a GTP binding, percent of control in test [3] of 80.5%. In addition, in test [5], the GTP binding signal, raw median fluorescence (lower = inhibition) (MCF (arbitrary fluorescence units)) came to 177.

For the compound `Cc1ccc(Sc2c(C)nn(C(=O)C3CC3)c2C)cc1`, the result in test [1], in test [4] and in test [6] was inactive. For the same compound, the fluorescence, percent of control (lower = inhibition) in test [2] was determined as 28.8%. The compound also registered a GTP binding, percent of control in test [3] of 78.5%. In test [5], this compound returned a GTP binding signal, raw median fluorescence (lower = inhibition) (MCF (arbitrary fluorescence units)) of 236.

As to `O=C(c1n[nH]c(=O)c2ccccc12)N1CCN(C2c3ccccc3-c3ccccc32)CC1`, the outcome in test [1], in test [4] and in test [6] was inactive. Besides, the fluorescence, percent of control (lower = inhibition) in test [2] was found to be 87%. This compound returned a GTP binding, percent of control in test [3] of 156%. The GTP binding signal, raw median fluorescence (lower = inhibition) (MCF (arbitrary fluorescence units)) in test [5] was determined as 175.

Take `Cc1ccc2nc(CSc3nc(C)cc(C)c3C#N)[nH]c2c1`: the compound was classed as inactive in test [1], in test [4] and in test [6]. Also, the fluorescence, percent of control (lower = inhibition) in test [2] was 35.3%. The same compound displayed a GTP binding, percent of control in test [3] of 77.6%. This compound returned a GTP binding signal, raw median fluorescence (lower = inhibition) (MCF (arbitrary fluorescence units)) in test [5] of 242.
